Compounds with a hit are over-represented: about 9.5% of the library has one in this group of screens.
Tau fluor cs = counter-screen for tau fibril formation inhibitors. tau K18 P301L Alexa594 fluorescence, heparin fibrillization. Potency, µM (titrated, usually from 57.7 µM). hit rate 0.93% among 280,000; also: nearly all actives have a fitted effect of over 55% in size
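Human K18 P301L tau (15 uM unlabeled plus 0.24 uM Alexa 594-labeled, final) in 100 mM sodium acetate pH 7 was mixed with compound and 20 uM heparin and incubated 6 hr at 37 C.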
Tau fibril FP = inhibitors of human tau fibril formation; P10636; K18 P301L tau heparin fibrillization, Alexa594 FP, 6 h; hit rate 0.39% among 280,000; Potency, µM (titrated, usually from 57.7 µM), usual class: inhibitors; also: nearly all actives have a fitted effect of over 55% in size
Target sequence (P10636 561-689 P618L limits assumed): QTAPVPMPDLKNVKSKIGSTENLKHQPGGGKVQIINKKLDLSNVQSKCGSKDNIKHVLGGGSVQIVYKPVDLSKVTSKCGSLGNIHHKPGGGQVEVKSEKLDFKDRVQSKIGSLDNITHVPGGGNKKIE
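Steps: dispense K18 P301L tau (15 uM plus 0.24 uM Alexa 594 tracer, final) in pH 7 sodium acetate; add compound; add heparin (20 uM final); incubate 6 hr, 37 C; add ThT (30 uM final); after 1 hr ambient, read FP.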
HPGD block = blocks human HPGD enzyme activity | Potency, µM, most hits filed as inhibitors | purified HPGD, NADH fluorescence kinetic, PGE2 substrate | P15428 | AID 894 | hit rate 4.3% among 150,000; active = well fitted inhibition curve with a large enough effect, not every such curve was filed as active; inconclusive = small, poorly fitted or top-dose-only effect, or another doubt; inactive = no such curve, though single readings can be large or run the other way
Target sequence (P15428 whole entry, looked up): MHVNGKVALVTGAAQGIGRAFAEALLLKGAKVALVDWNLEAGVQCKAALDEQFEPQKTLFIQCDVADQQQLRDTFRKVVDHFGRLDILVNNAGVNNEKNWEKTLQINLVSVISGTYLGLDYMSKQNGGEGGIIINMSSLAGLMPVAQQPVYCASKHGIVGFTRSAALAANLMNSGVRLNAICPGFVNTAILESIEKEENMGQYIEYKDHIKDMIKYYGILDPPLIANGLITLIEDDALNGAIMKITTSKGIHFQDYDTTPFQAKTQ
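NADH formation kinetics: reaction with 30 uM PGE2 and 1 mM NAD+ (final), 20 nM enzyme, Tris-HCl pH 8 with Tween 20, after 15 min compound preincubation at room temperature. Fluorescence change, last versus first of five reads.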
ALDH1A1 block = blocks purified human ALDH1A1 activity | AID 1030 | P00352 | Purified ALDH1A1, NADH fluorescence, propionaldehyde substrate | hit rate 7.3% among 220,000 | Potency, µM (doses to about 75.3 µM), hits mostly inhibitors; active = well fitted inhibition curve with a large enough effect, not every such curve was filed as active; inconclusive = small, poorly fitted or top-dose-only effect, or another doubt; inactive = no such curve, though single readings can be large or run the other way
Tau fibril ThT = inhibitors of human tau fibril formation, thioflavin T binding | AID 1460 | recombinant tau K18 P301L (four-repeat tau fragment), heparin-induced fibrillization, ThT fluorescence | Potency, µM (titrated, usually from 57.4 µM), usual class: inhibitors | P10636 | hit rate 2.1% among 270,000; also: nearly all actives have a fitted effect of over 55% in size
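Aggregation was driven by heparin (20 uM final) acting on recombinant tau […] bearing P301L in 100 mM sodium acetate pH 7; fibrils were detected with Thioflavin T.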
NPSR antag = blocks cAMP signaling of the human neuropeptide S receptor. CHO-NPSR cells, cAMP TR-FRET, antagonist mode. Q6W5P4. Potency, µM (doses to about 38.3 µM), usual class: inhibitors. hit rate 1% among 220,000; also: nearly all actives have a fitted effect of over 50% in size
Of the large screens only hits and unclear results are named; the others gave an inactive call; [ ] = dose if it differs, or a comment. Unless noted, calls follow the shape of the dose curve; as a rule, active = well fitted curve in the direction sought with a large enough effect; inconclusive = small, poorly fitted or top-dose-only effect, or another doubt; inactive = no such curve, though single readings can be large; an effect the other way counts as inactive or inconclusive.

Cc1cc(/C=C2/C(=O)NC(=O)N(c3ccc(Br)cc3)C2=O)c(C)n1C	Tau fibril ThT inconclusive (no result: HPGD block)
Cc1cccc2c1=NC(=O)/C(=C/c1c(O)[nH]c(=O)[nH]c1=O)C=2	HPGD block inconclusive, ALDH1A1 block 0.501µM, Tau fibril ThT inconclusive
Nc1ccc(C2(c3ccc(N)cc3)CCCCC2)cc1	ALDH1A1 block 14.1µM (no result: HPGD block)
CN1CC[C@@]2(C)c3cc(O)ccc3N(C)C12 (some centres undefined)	Tau fluor cs inconclusive, Tau fibril FP 8.91µM, ALDH1A1 block inconclusive, Tau fibril ThT 7.08µM, NPSR antag inconclusive
CC1CN(c2ccc([N+](=O)[O-])cc2Cl)CCN1 (centres undefined)	ALDH1A1 block 16µM (no result: HPGD block)
O=C(c1cc(S(=O)(=O)N2CCCCC2)ccc1F)N1CCC2(CC1)OCCO2	ALDH1A1 block inconclusive
c1ccc2c(N3CCNCC3)nsc2c1	Tau fibril FP inconclusive, Tau fibril ThT 22µM (no result: HPGD block)
CCN(CC)c1ccc(/C=C2\C(=O)NC(=S)N(C)C2=O)o1	Tau fibril ThT 14.1µM (no result: HPGD block, ALDH1A1 block)
C=CCn1c(=O)c(C=Nc2cccc([N+](=O)[O-])c2)c(O)n(CCCC)c1=O	Tau fibril ThT inconclusive
COc1cccc(CCNCc2c(F)cccc2F)c1	ALDH1A1 block 10µM (no result: HPGD block)
Cc1c(C=C2C(=O)N(C)C(=O)N(C)C2=O)c(=O)n(-c2ccccc2)n1C	Tau fibril FP inconclusive, Tau fibril ThT inconclusive
O=C(O)c1ccccc1-c1c2cc(Br)c(=O)cc-2oc2[c]([Hg])c(O)c(Br)cc12	Tau fluor cs inconclusive, Tau fibril FP inconclusive, HPGD block 2.2µM, ALDH1A1 block 4.5µM, Tau fibril ThT inconclusive (no result: NPSR antag)
CCC(C)C1N=C(c2ccccc2)c2cc(Cl)ccc2N(CC(=O)NCc2ccco2)C1=O (centres undefined)	none
CC(C)C12CN3CC(C(C)C)(CN(C1)C3c1ccccn1)C2=O (centres undefined)	none (no result: HPGD block, ALDH1A1 block, NPSR antag)
CN1C(=O)C(=Cc2ccc(SC3CCCCC3)o2)C(=O)N(C)C1=O	ALDH1A1 block 14.1µM, Tau fibril ThT inconclusive (no result: HPGD block)
CCC1=C(C[C@H]2NCCc3cc(OC)c(OC)cc32)C[C@H]2c3ccccc3CCN2C1	none (no result: Tau fluor cs, Tau fibril FP, Tau fibril ThT, NPSR antag)
CCN(CC)c1ccc(C=C2C(=O)N(C)C(=S)N(C)C2=O)o1	Tau fibril ThT 10µM
O=C(CCl)NN=C(c1ccccc1)c1ccccc1	ALDH1A1 block 0.013µM (no result: HPGD block)
Cc1ccc(NC(=O)CSc2nnc([C@@H](N)Cc3c[nH]c4ccccc34)o2)c(C)c1	HPGD block inconclusive, ALDH1A1 block 25µM
Cc1ccc(/C=C2\C(=O)NC(=S)N(c3ccccc3F)C2=O)s1	Tau fluor cs inconclusive, HPGD block 2.24µM, ALDH1A1 block 8.91µM, Tau fibril ThT 17.8µM, NPSR antag 5.01µM
CCCCc1nc2ccccc2c(=O)n1-c1cccc(OC)c1	none (no result: HPGD block, ALDH1A1 block, NPSR antag)
COC(=O)[C@H]1[C@@H](c2ccccc2)[C@@]2(c3ccccc3)Oc3ccccc3[C@@]1(O)[C@@H]2O	none (no result: HPGD block, NPSR antag)
O=c1[nH]c(O)c(C=NCCc2ccccc2)c(=O)[nH]1	none (no result: HPGD block, ALDH1A1 block)
O=C1NC(=O)N(c2ccc3c(c2)OCO3)C(=O)/C1=C\c1ccsc1	none (no result: HPGD block, ALDH1A1 block, Tau fibril ThT)
COc1ccc(-c2nnc3n2N(C(C)=O)C(c2ccc(Cl)c(Cl)c2)=C(C(C)=O)S3)cc1	Tau fibril ThT inconclusive (no result: HPGD block, ALDH1A1 block, NPSR antag)
S=C(S)N1CCCC1	Tau fibril FP inconclusive, HPGD block 10µM, ALDH1A1 block 0.79µM, Tau fibril ThT 32µM, NPSR antag inconclusive
O=C1NC(=O)N(c2ccc(F)cc2)C(=O)/C1=C/c1ccc(N2CCOCC2)cc1	ALDH1A1 block 4µM, Tau fibril ThT inconclusive (no result: HPGD block)
O=C(c1csc2c1CCCCC2)N1CCC2(CC1)OCCO2	HPGD block inconclusive, ALDH1A1 block 8.91µM
Cc1ccc(N2C(=O)NC(=O)/C(=C\c3cc(C)n(-c4sc5c(c4C#N)CCCC5)c3C)C2=O)cc1	HPGD block 10µM, ALDH1A1 block 0.79µM, Tau fibril ThT inconclusive
CN1C(=O)C(=Cc2cccnc2)C(=O)N(C)C1=O	Tau fibril ThT inconclusive (no result: HPGD block, ALDH1A1 block)
NCC#Cc1ccccc1	none
O=c1[nH]c(=S)n(Cc2ccc(F)cc2)c(O)c1C=NCC1CCCO1 (centres undefined)	HPGD block 28.2µM, ALDH1A1 block inconclusive
